Assay results as given in PubChem BioAssay (NCATS).
Inconclusive results are not listed. Where a call stands in place of a potency, no number is given. Active and inactive are the calls of the source. Calls follow the shape of the dose curve; as a rule, active = well fitted curve in the direction sought with a large enough effect; inconclusive = small, poorly fitted or top-dose-only effect, or another doubt; inactive = no such curve, though single readings can be large; an effect the other way counts as inactive or inconclusive.

Columns and labels:
[1] = target: Ubiquitin carboxyl-terminal hydrolase 2 (Homo sapiens) (UniProt O75604); experiment: qHTS for Inhibitors of Ubiquitin-specific Protease USP2a Using CHOP2 as the Reporter: K484 Substrate (AID 652173);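 also: cleavage of internally quenched K48 di-ubiquitin substrate measured as rising fluorescence over time; potency is read from the fitted curve at half-maximal effect; nearly all actives have a fitted effect of over 70% in size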
Outline: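 Kinetic fluorescence (Ex 525/Em 598) tracked cleavage of an internally quenched K48 di-ubiquitin substrate, added as a 100 nM solution. The enzyme was added as a 5 nM USP2 solution before compound pinning, with no-enzyme controls. Buffer: Tris pH 8, beta-mercaptoethanol, CHAPS.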

[2] = target: Calcium and integrin-binding protein 1 (Homo sapiens) (UniProt Q99828); experiment: Primary qHTS for Identification of Calcium Integrin Binding Protein 1 (CIB1) Competitor (AID 1508620);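 also: GST tagged CIB1 binding a fluorescein labelled alphaIIb integrin peptide tracer; top concentration of the series differs between compounds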
Outline: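 Fluorescence polarization competition: GST-tagged CIB1 (1 uM final) preincubated with compound 15 min at room temperature, then FITC-labelled alphaIIb peptide (100 nM final) added. After 15 min at room temperature, polarization read at Ex 480/Em 540.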

[3] = qHTS for Inhibitors of Ubiquitin-specific Protease USP2a Using CHOP2 as the Reporter: Cytotox Assay (AID 652170); also: nearly all actives have a fitted effect of over 70% in size; also: potency is read from the fitted curve at half-maximal effect
Outline: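 Cytotoxicity read as ATP luminescence (CellTiter-Glo) after 72 hr compound treatment at 37 deg C. Cells: HCT116, 600/well in DMEM plus 10% FBS. Normalization between DMSO-treated cells and cell-free wells.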

[4] = target: Tyrosine-protein kinase Yes (Homo sapiens) (UniProt P07947); experiment: qHTS for small molecule inhibitors of Yes1 kinase: Primary Screen (AID 686947); also: potency is read from the fitted curve at half-maximal effect; nearly all actives have a fitted effect of over 60% in size
Outline: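 ADP-Glo luminescence reports ADP formed by 4 nM Yes1 phosphorylating poly(E4Y) (0.3 mg/mL) with 0.1 mM ATP for 60 min at room temperature, following 20 min compound preincubation; normalised between DMSO wells with and without enzyme.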

[5] = qHTS for small molecule inhibitors of Yes1 kinase: Counter Assay (AID 686950);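 also: no kinase present so only ADP-Glo detection of a fixed ADP amount is tested; luminescence from ADP-Glo reporting ADP in a fixed ATP and ADP mixture; series mostly up to about 77 µM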
Outline: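 No kinase present; 0.08 mM ATP + 0.02 mM ADP in 50 mM Tris pH 7.5, 10 mM MgCl2, 150 mM NaCl, 1 mM DTT; 20 min compound preincubation, 60 min RT, ADP-Glo luminescence, normalized to ATP/ADP (max) and ATP-only (min).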

Ubiquitin carboxyl-terminal hydrolase 2 (Homo sapiens), sequence (O75604 whole entry, looked up): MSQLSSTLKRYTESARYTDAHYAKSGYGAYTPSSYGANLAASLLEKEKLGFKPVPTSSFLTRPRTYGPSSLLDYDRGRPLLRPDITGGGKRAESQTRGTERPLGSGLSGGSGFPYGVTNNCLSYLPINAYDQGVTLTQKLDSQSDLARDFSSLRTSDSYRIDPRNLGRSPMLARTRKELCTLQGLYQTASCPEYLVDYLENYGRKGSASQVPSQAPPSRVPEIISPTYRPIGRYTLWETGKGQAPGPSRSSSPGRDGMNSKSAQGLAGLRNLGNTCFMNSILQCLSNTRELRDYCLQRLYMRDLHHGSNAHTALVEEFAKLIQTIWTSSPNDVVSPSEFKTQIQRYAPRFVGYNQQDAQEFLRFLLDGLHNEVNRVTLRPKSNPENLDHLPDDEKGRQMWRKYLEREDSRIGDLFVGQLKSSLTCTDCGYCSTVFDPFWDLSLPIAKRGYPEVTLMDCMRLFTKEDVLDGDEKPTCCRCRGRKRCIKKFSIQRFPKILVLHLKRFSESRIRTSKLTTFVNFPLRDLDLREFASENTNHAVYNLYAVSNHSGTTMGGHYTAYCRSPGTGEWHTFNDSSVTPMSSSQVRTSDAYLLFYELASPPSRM
Calcium and integrin-binding protein 1 (Homo sapiens), sequence (Q99828 whole entry, looked up): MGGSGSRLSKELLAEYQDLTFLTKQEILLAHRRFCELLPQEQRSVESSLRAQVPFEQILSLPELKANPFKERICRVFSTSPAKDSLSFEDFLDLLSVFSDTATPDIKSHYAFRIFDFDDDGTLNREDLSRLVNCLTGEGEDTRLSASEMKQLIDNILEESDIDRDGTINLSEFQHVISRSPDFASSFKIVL
Tyrosine-protein kinase Yes (Homo sapiens), sequence (P07947 whole entry, looked up): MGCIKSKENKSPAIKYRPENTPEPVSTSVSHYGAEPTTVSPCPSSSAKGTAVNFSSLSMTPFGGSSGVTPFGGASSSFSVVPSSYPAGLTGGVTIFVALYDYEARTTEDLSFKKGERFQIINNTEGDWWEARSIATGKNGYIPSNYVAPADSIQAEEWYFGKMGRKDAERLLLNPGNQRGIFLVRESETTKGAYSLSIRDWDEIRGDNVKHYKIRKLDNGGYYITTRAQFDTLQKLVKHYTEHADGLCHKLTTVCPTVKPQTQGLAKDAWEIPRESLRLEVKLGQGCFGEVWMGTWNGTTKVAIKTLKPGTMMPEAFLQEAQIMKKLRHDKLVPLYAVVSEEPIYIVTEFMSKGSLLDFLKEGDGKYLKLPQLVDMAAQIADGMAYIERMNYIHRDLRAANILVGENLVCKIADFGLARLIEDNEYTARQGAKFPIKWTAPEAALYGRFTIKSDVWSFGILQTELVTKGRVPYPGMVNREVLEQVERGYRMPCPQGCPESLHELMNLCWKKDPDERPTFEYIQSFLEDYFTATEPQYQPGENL

COC(=O)c1ccccc1C(=O)Nc1nc(-c2ccccc2)cs1
Potency [1]: 30.6 µM (active) | Potency [2]: inactive

Cc1ccc(S(=O)(=O)N(C)c2ccccc2C(=O)Nc2nc(-c3ccccc3)cs2)cc1
Potency [1]: 6.11 µM (active) | Potency [2]: inactive

Cc1ccc(S(=O)(=O)Nc2cccc(C(=O)Nc3nc(-c4ccc(Cl)cc4)cs3)c2)cc1
Potency [1]: 2.43 µM (active) | Potency [2]: inactive

Cc1ccc(-c2cc(C(=O)NCc3ccc(S(C)(=O)=O)cc3)c3ccccc3n2)cc1C
Potency [1]: 10.9 µM (active) | Potency [2]: inactive

O=C(Nc1ccc(S(=O)(=O)Nc2nccs2)cc1)[C@@H]1CC[C@H](C(=O)c2ccccc2)C1
Potency [3]: inactive | Potency [1]: 24.3 µM (active) | Potency [2]: inactive

COc1ccc(OC)c(C(=O)Nc2nc(-c3ccccc3)cs2)c1
Potency [1]: 7.69 µM (active) | Potency [2]: inactive

Cc1ccc(S(=O)(=O)n2cc(C(=O)Nc3nc(-c4ccccc4)cs3)c3ccccc32)cc1
Potency [1]: 6.11 µM (active) | Potency [2]: inactive

Cc1ccc(-c2cc(C(=O)Nc3ccccc3C)c3ccccc3n2)cc1C
Potency [1]: 21.7 µM (active) | Potency [2]: inactive

Cc1ccc(S(=O)(=O)Nc2cccnc2C(=O)Nc2nc(-c3ccccc3)cs2)cc1
Potency [3]: 14.8 µM (active) | Potency [1]: 1.37 µM (active) | Potency [2]: inactive

Cc1ccc(-c2cc(C(=O)Nc3ccc(S(=O)(=O)NCc4nccs4)cc3)c3ccccc3n2)cc1C
Potency [3]: inactive | Potency [1]: 3.43 µM (active) | Potency [2]: inactive

Cc1ccc(S(=O)(=O)Nc2ccccc2C(=O)Nc2nc(-c3ccccc3)co2)cc1
Potency [1]: 2.73 µM (active) | Potency [2]: inactive

Cc1ccc(S(=O)(=O)Nc2cc(Cl)cc(C(=O)Nc3nc(-c4ccccc4)cs3)c2)cc1
Potency [1]: 3.06 µM (active) | Potency [2]: inactive

O=C(Cc1ccc2ccccc2c1)Nc1ccc(S(=O)(=O)Nc2nccs2)cc1
Potency [3]: inactive | Potency [1]: 12.2 µM (active) | Potency [2]: inactive

O=C1Nc2ccc(C(=O)c3ccco3)cc2/C1=C/c1cc(Cl)c(O)c(Cl)c1
Potency [4]: 0.463 µM (active) | outcome [5]: inactive | Potency [2]: inactive

CCC1CCC(C(=O)Nc2ccc(S(=O)(=O)Nc3nccs3)cc2)CC1 (centres undefined)
Potency [3]: inactive | Potency [1]: 27.3 µM (active) | Potency [2]: inactive

COc1ccc(NS(=O)(=O)c2ccc(C)cc2)cc1C(=O)Nc1nc(-c2ccccc2)cs1
Potency [3]: inactive | Potency [1]: 3.43 µM (active) | Potency [2]: inactive

COc1cc(C(=O)Nc2nc(-c3ccccc3)cs2)ccc1NS(=O)(=O)c1ccc(C)cc1
Potency [3]: inactive | Potency [1]: 2.73 µM (active) | Potency [2]: inactive

COc1cc(NS(=O)(=O)c2ccc(C)cc2)ccc1C(=O)Nc1nc(-c2ccccc2)cs1
Potency [1]: 2.73 µM (active) | Potency [2]: inactive

Cc1ccc(NS(=O)(=O)c2ccc(C(=O)Nc3nc(-c4ccccc4)cs3)cc2)cc1
Potency [1]: 3.43 µM (active) | Potency [2]: inactive

Cc1ccc(-c2cc(C(=O)Nc3ccc(S(=O)(=O)Nc4ccc(C#N)cc4)cc3)c3ccccc3n2)cc1C
Potency [3]: inactive | Potency [1]: 3.06 µM (active) | Potency [2]: inactive
